The results in this text go back to PubChem BioAssay.

For orientation: inhibition means the relative decrease from the control value, in per cent.

The nature of test [1]: inhibitors of TNFa-induced NFkB p65 translocation, primary screen, imaging, HUVEC, MLSMR starter and 10KST1 sets (AID 438;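 active = inhibition above 20% together with a positive visual image hit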;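 note: compound added about 3h40 before a 20 min TNFalpha stimulation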;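 for inhibition: signal is the nuclear over cytoplasmic p65 intensity ratio per well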). Conditions: HUVEC TNFa-induced p65 nuclear translocation; cell count: measured here: nuclei count (cytotoxicity indicator), at 2.08 µM; inhibition: at 2 µM, stronger effect = higher value, 0% TNFa-plus-vehicle, 100% no-TNFa wells.
A short description of test [2]: inhibitors of mutant huntingtin aggregation, primary screen, imaging, exon1htt(103Q)mCFP cells, high-content imaging (AID 483;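 active = visual image review flags a hit and inhibition of aggregation exceeds 20%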;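 note: compound exposure lasted 3 days before fixation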;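 for nuclei count: percent of the per-plate median nuclei count of sample wells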). Conditions: exon1htt(103Q)mCFP cell line, aggregate imaging, at 2 µM; inhibition of aggregation: stronger effect = higher value; nuclei count: measured here: cell count, toxicity.
Test [3] can be described thus: inhibitors of E-selectin induction by TNFa, primary screen, imaging, HUVEC, immunofluorescence, MLSMR starter and 10KST1 sets (AID 487;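 active = visually confirmed hit in the image check and inhibition above 20%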;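 for inhibition: signal is fraction of cell area covered by stained E-selectin grains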;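 for nuclei count: 100% = median nuclei count of all wells on the same plate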). Particulars: HUVEC TNFalpha-induced E-selectin immunofluorescence imaging, at 2 µM; inhibition: stronger effect = higher value; nuclei count: measured here: cell number, toxicity.
The target of test [4] is Voltage-gated potassium channel subunit beta-2 (Rattus norvegicus) (UniProt P62483). The test is described as follows: KvBeta enzyme negative modulators, primary screen, biochemical, NADPH fluorescence (AID 622;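 active = fluorescence slope higher than the sample average by over 3 SD, cut at about -0.22 in these data, passing the limit was not always enough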;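 note: slope of raw intensity against log time taken from 70 to 1610 s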). Conditions: recombinant KvBeta, 4-cyanobenzaldehyde reduction, at 10 µM, stronger effect = higher value.
The target is the same in test [5]. The test can be described thus: KvBeta positive modulators, primary screen, biochemical, NADPH fluorescence (AID 623;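 active = NADPH fluorescence slope more negative than the mean of all samples by about 3 SD, 99.7% confidence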;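 note: fluorescence intensity change per second fitted from 20 to 320 s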). Particulars: Recombinant KvBeta, NADPH fluorescence decrease slope, 10 min; at 10 µM; stronger effect = lower value.
Test [6] has as its target Alpha-2C adrenergic receptor (Homo sapiens) (UniProt P18825). The test can be described thus: modulators of alpha2C/GIRK thallium flux, primary screen, cell-based, HEK293 alpha2C/GIRK1/2 (AID 624;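 active = fluorescence slope after compound addition differing from the mean of all screened samples at 99.7% confidence, in either direction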;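 note: slope of fluorescence ratio to pre-addition baseline per second over 15 to 24 s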). Conditions: thallium flux BTC fluorescence, at 10 µM, actives lie on both sides.
Test [7] can be described thus: inhibitors of Sendai virus-induced IRF3 signaling, primary screen, TLR/RLR signaling modifier project, cell-based, Sendai virus stimulus, luciferase, 10K MLSCN set (AID 602276).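 Note: firefly luciferase from ISG56 promoter only with Renilla not read in this screen; 0% = Sendai virus plus DMSO and 100% = medium plus DMSO without virus.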 Conditions: HEK293 RL24 IRF3 luciferase reporter, at 10 µM, stronger effect = higher value. (Reporter assays use an easily measured gene product as a stand-in for the process of interest.)
Test [8] is described as follows: inhibitors of poly I:C-induced TLR3 signaling, primary screen, cell-based, poly I:C stimulus, luciferase, 10K MLSCN set (AID 602277;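 active = inhibition of the reporter signal at or above 50%; inactive = inhibition below 50%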). Particulars: HEK293-TLR3 RL24 IRF3 luciferase reporter, at 10 µM, stronger effect = higher value.

Each structure is given as a SMILES string. Active and inactive are the calls of the source.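 Rule for the calls, unless noted: active = inhibition at or above 50% at 10 µM; inactive = inhibition below 50%.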

Chain of Alpha-2C adrenergic receptor (Homo sapiens) (P18825 whole entry, looked up): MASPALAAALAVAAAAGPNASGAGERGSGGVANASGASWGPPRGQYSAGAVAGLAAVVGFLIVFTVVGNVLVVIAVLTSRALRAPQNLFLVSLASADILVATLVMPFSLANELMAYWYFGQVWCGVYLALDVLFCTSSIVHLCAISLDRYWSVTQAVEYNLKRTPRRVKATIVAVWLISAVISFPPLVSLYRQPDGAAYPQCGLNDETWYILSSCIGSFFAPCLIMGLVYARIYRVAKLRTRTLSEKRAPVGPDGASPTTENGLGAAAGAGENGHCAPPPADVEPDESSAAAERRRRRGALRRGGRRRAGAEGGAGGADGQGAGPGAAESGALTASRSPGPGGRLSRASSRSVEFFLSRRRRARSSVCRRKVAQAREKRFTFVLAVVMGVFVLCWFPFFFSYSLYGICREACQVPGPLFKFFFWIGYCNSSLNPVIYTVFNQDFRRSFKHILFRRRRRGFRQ
Chain of Voltage-gated potassium channel subunit beta-2 (Rattus norvegicus) (P62483 whole entry, looked up): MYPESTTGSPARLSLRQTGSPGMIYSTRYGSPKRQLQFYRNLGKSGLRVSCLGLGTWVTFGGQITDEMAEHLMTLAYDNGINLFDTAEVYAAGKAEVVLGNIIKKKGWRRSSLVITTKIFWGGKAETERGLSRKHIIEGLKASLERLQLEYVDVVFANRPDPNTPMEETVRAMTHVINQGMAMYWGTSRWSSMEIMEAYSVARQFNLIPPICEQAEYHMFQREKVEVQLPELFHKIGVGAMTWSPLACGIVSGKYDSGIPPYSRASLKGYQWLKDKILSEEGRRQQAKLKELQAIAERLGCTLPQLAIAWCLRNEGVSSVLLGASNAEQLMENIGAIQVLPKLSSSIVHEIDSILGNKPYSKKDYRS

For `CC1=C(C(=O)Nc2cccnc2)C(c2ccc(C(C)C)cc2)n2ncnc2N1` (stereo not drawn), the cell count in test [1] was determined as 712. For the same compound, the inhibition in test [1] is -12.8% (inactive); in test [3], -56% (inactive); in test [7], 1.35% (inactive); in test [8], 20% (inactive). Further, in test [2], the inhibition of aggregation is -16.2% (inactive). Besides, the nuclei count stood at 118% in test [2] and 120% in test [3]. Further, in test [4], the fluorescence slope is -0.4 (inactive). Besides, the NADPH fluorescence slope in test [5] was 5.8e-05 (inactive). The slope in test [6] was 0.00428 (inactive).
`CCOC(=O)Nc1c(O)ccc2oc(C)c(-c3ccccc3)c12`: in test [1], the cell count is 271. Further, the inhibition was -6.4% (inactive) in test [1], -63.2% (inactive) in test [3], 18.3% (inactive) in test [7] and 28.6% (inactive) in test [8]. Further, the inhibition of aggregation in test [2] is -22% (inactive). The nuclei count came out at 104% in test [2] and 106% in test [3]. Besides, the fluorescence slope in test [4] is -0.5 (inactive). In addition, the NADPH fluorescence slope in test [5] was -0.000121 (inactive). Moreover, the slope in test [6] was 0.0037 (inactive).
As for `Oc1ccc2cccnc2c1`, the cell count in test [1] came out at 719. For the same compound, the inhibition in test [1] was -12.9% (inactive); in test [3], -44.3% (inactive); in test [7], -2.36% (inactive); in test [8] it was 0.747% (inactive). For the same compound, in test [2], the inhibition of aggregation was -15.8% (inactive). The nuclei count turned out to be 100% in test [2] and 118% in test [3]. Moreover, in test [4], the fluorescence slope is -0.12 (active). In test [5], the NADPH fluorescence slope is 2.2e-05 (inactive). Also, the slope in test [6] was 0.00432 (inactive).
Regarding `Cc1ccnc2c(N3C(=O)C4C5C=CC(C5)C4(C)C3=O)cccc12` (stereo not drawn), the cell count in test [1] was determined as 630. Further, the inhibition was -6.5% (inactive) in test [1], -13.1% (inactive) in test [3], 5.21% (inactive) in test [7] and 28.5% (inactive) in test [8]. Moreover, in test [2], the inhibition of aggregation was -2.2% (inactive). In addition, the nuclei count came to 94.9% in test [2] and 111% in test [3]. In addition, the fluorescence slope in test [4] was -0.556 (inactive). Moreover, the NADPH fluorescence slope in test [5] was -1.1e-05 (inactive). Besides, the slope in test [6] is 0.00676 (inactive).
Turning to `CCOC(=O)Nc1ccc(NS(=O)(=O)c2ccc(C)cc2)cc1`, the cell count in test [1] came out at 342. In addition, the inhibition was -0.8% (inactive) in test [1], -108% (inactive) in test [3], 1.72% (inactive) in test [7] and 9.39% (inactive) in test [8]. For the same compound, the inhibition of aggregation in test [2] is -13.3% (inactive). The results for the nuclei count in test [2] and in test [3] were 114% and 134%, respectively. For the same compound, the fluorescence slope in test [4] was -0.507 (inactive). Also, the NADPH fluorescence slope in test [5] was 8.9e-06 (inactive). The slope in test [6] was 0.00595 (inactive).
In the case of `CC1Cc2nc(SCC(=O)Nc3ccc(F)cc3F)n(C)c(=O)c2S1` (stereo not drawn), the cell count in test [1] stood at 366. Also, the inhibition in test [1] is -0.6% (inactive); in test [3] it was 0.8% (inactive); in test [7], 15.3% (inactive); in test [8], 11.8% (inactive). Further, the inhibition of aggregation in test [2] was -7.8% (inactive). In addition, the figures for the nuclei count in test [2] and in test [3] were 104% and 113%, respectively. Moreover, the fluorescence slope in test [4] was -0.587 (inactive). Also, the NADPH fluorescence slope in test [5] was -3.7e-05 (inactive). Further, the slope in test [6] is 0.00486 (inactive).
Turning to `O=C(CSc1nc2ccccc2s1)N1CCN(C(=O)c2ccco2)CC1`, the cell count in test [1] came out at 394. Also, the inhibition in test [1] was 0.5% (inactive); in test [3], -45.3% (inactive); in test [7], 7.64% (inactive); in test [8], 22.8% (inactive). Besides, the inhibition of aggregation in test [2] is 10% (inactive). The values for the nuclei count in test [2] and in test [3] were 104% and 102%, respectively. Also, the fluorescence slope in test [4] is -0.377 (inactive). Moreover, the NADPH fluorescence slope in test [5] is 9e-06 (inactive). Also, the slope in test [6] is 0.00381 (inactive).
For the compound `CCOC(=O)C1=C(C)N(C)C(=O)NC1c1cccc(O)c1` (stereo not drawn), the cell count in test [1] stood at 421. For the same compound, the inhibition in test [1] is 6.4% (inactive); in test [3] it was -43.5% (inactive); in test [7], 9.66% (inactive); in test [8] it was 17.5% (inactive). In test [2], the inhibition of aggregation is -6.7% (inactive). Also, the nuclei count came out at 99.3% in test [2] and 124% in test [3]. Further, the fluorescence slope in test [4] is -0.259 (inactive). Further, in test [5], the NADPH fluorescence slope is -1.3e-05 (inactive). The slope in test [6] is 0.00604 (inactive).
